This is part of a sample that, as a whole, favours compounds with a hit. Of some 83,000 tested, about 20% had one in any assay.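 Assay: single dose, 48 h. Readout: percent growth (0 = no net growth; negative = cell death). Active: <10.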 A number with no mark means an inactive call. Active and inactive are the calls of the source.
Key:
Assay in all cases: NCI-60 one-dose screen, 48 h (100 = growth as untreated, 0 = no growth, -100 = all killed)
Settings in all cases: 10 µM unless noted
NCI-H23 lung = test system: NCI-H23 lung
NCI-H322M lung = test system: NCI-H322M lung
HOP-62 NSCLC = test system: HOP-62 NSCLC
NCI-H460 lung = test system: NCI-H460 lung
HOP-92 NSCLC = test system: HOP-92 NSCLC
NCI-H522 lung = test system: NCI-H522 lung
A549/ATCC NSCLC = test system: A549/ATCC NSCLC
786-0 renal = test system: 786-0 renal
COLO 205 colon = test system: COLO 205 colon
DU-145 prostate = test system: DU-145 prostate
K-562 leukemia = test system: K-562 leukemia
MALME-3M melanoma = test system: MALME-3M melanoma
MDA-MB-231 breast = test system: MDA-MB-231 breast
RXF 393 renal = test system: RXF 393 renal
SF-268 CNS = test system: SF-268 CNS
SF-539 CNS = test system: SF-539 CNS
UACC-257 melanoma = test system: UACC-257 melanoma
M14 melanoma = test system: M14 melanoma
HCT-15 colon = test system: HCT-15 colon
SF-295 CNS = test system: SF-295 CNS

Structure (SMILES) | growth (NCI-H23 lung) | growth (NCI-H322M lung) | growth (HOP-62 NSCLC) | growth (NCI-H460 lung) | growth (HOP-92 NSCLC) | growth (NCI-H522 lung) | growth (A549/ATCC NSCLC) | growth (786-0 renal) | growth (COLO 205 colon) | growth (DU-145 prostate) | growth (K-562 leukemia) | growth (MALME-3M melanoma) | growth (MDA-MB-231 breast) | growth (RXF 393 renal) | growth (SF-268 CNS) | growth (SF-539 CNS) | growth (UACC-257 melanoma) | growth (M14 melanoma) | growth (HCT-15 colon) | growth (SF-295 CNS)
COc1ccc(C(O)(CCC(C)C)C(CN2CCOCC2)c2ccc(Cl)cc2)cc1 (stereo unspecified) | 74.6% | 88.3% | 63.6% | 86.8% | 77.8% | -16.9% (active) | 62.4% | 73.3% | 76.4% | 73.8% | 15.3% | 39.2% | 68.5% | 88.3% | 80.2% | 64.7% | 69.4% | 37.1% | 35.6% | 
COc1ccc(OC)c(N(CCN2C(=O)c3ccccc3C2=O)C(=O)CCl)c1 | 32.1% | 97.7% | -3% (active) | 90.3% | -11.4% (active) | -73.3% (active) | 76% | 38.6% | 80.6% | 86.1% | 102% | -36.4% (active) | 69.7% | 58.7% | 35.3% | 23.1% | 83% | 84.2% | 80.3% | 
CCOC(=O)c1cc2c(n1Cc1cccc(OC)c1)-c1oncc1CCC2 | 36.4% | 74.8% | 39.9% | 17.9% | 67.4% | 14.5% | 42.3% | 51.7% | -17.5% (active) | 23.3% | 10.8% | -0.828% (active) | 53.9% | 21.4% | 38.8% | 2.09% (active) | 42.7% |  | 29.3% | 7.73% (active)
O=S1(=O)N(Cc2ccccc2)[C@@H](Cc2ccccc2)[C@H](O)[C@H](O)[C@H](Cc2ccccc2)N1Cc1ccccc1 | 1.32% (active) | 12.6% | 18.4% | -44.8% (active) | 4.2% (active) | 9.21% (active) | 6.12% (active) | -1.43% (active) | -0.273% (active) | -23.4% (active) | 3.12% (active) | -14.2% (active) | -7.98% (active) | -40.8% (active) | 25.3% | -5.16% (active) | -22.1% (active) | -2.4% (active) | 3.16% (active) | -11.2% (active)
COc1cc(/C=C2\CCC/C(=C\c3cc(CN4CCOCC4)c(O)c(OC)c3)C2=O)cc(CN2CCOCC2)c1O | 21.4% | 46.4% | 46.6% | 11.6% | 36.8% | 34.4% | 35.8% | 57.8% | 45.2% | 14.9% | 15.3% | 46.3% | 26.2% | 6.08% (active) | 42.3% | 32% | 64.7% | 36.7% | 21.9% | 59.6%
CCOC(=O)c1cnc2ccc(Cl)cc2c1NCCCN(C)C | 22% | 10.4% | 8.63% (active) | 1.86% (active) | 41.1% | -17.5% (active) | 4.15% (active) | 8.14% (active) | 31.4% | 19.2% | 1.51% (active) | -6.52% (active) | 15.8% | -3.24% (active) | 1.81% (active) | -12.7% (active) | -3.99% (active) | 2.88% (active) | 26.2% | 
CCCC(c1nnnn1C1CCCCC1)N1CCN(C(=O)c2ccco2)CC1 (stereo unspecified) | 71% | 97.5% | 79.2% | 40.6% | 47.6% | 62.5% | 55.2% | 74.9% | 73.4% | 69.7% | 9.87% (active) | 53.2% | 63.9% | 65.1% | 60.8% | 65.7% | 82.5% | 30.5% | 45.5% | 
O=C1Nc2ccccc2/C1=C/c1cccs1 | 92.5% | 84.6% | 83.5% | 92.5% | 75.3% | 95.2% | 95.2% | 94.1% | 107% | 103% | 114% | 93.6% | 94.5% | 97.9% | 94.1% | 86.7% | 100% | 97.3% | 78.8% | 101%
O=S(=O)(c1ccccc1)n1cc2c(c1-c1ccccc1)CCc1sc(Nc3ccccc3)nc1-2 | 92.8% | 75.6% | 112% | 86.6% | 86.6% | 77.7% | 75.2% | 89.7% | 103% | 90.1% | 63.7% | 105% | 79.4% | 87% | 86.7% | 106% | 96.5% | 87.8% | 83.8% | 
O=CCCCC(O)C=O (stereo unspecified) | 96.3% | 109% | 95% | 101% | 107% | 107% | 105% | 97.5% | 100% | 106% | 103% | 104% | 115% | 102% | 106% | 105% | 106% | 105% | 108% | 
CCOC(=O)C1=C(C)N=c2s/c(=C\c3ccccc3O)c(=O)n2C1c1ccc(OC)c2ccccc12 (stereo unspecified) | 82.3% | 10.5% | 29.2% | -41.8% (active) | 4.78% (active) | -36.2% (active) | -21.1% (active) | 36% | -90% (active) | 43.5% | -48.4% (active) | -86.7% (active) | -38.9% (active) | -20.6% (active) | 37.6% | -83.7% (active) | -85.8% (active) | -71.7% (active) | 1.84% (active) | -83.5% (active)
O=C(Nc1nc2c(s1)CCc1c-2c(Br)n(Cc2ccccc2)c1Br)c1ccccc1 | 79.9% | 58.9% | 32.8% | 40.8% | 31.2% | 61.9% | 67.2% | 56.7% | 72.7% | 74.5% | 56.8% | -16.2% (active) | 36.6% | 36.6% | 60.7% | 18.1% | 64.9% |  | 81.6% | 62.5%
CCOC(=O)c1sc(-c2ccc(OS(=O)(=O)c3ccc(Br)s3)c(C=O)c2)nc1C | 11.9% | 83.8% | 19.6% | 77.6% | 26.5% | -5.7% (active) | 76.1% | 9.63% (active) | 84.8% | 21.2% | 9.45% (active) | 13.2% | 4.99% (active) | 51.7% | 16.4% | -5.53% (active) | 28.8% | 1.87% (active) | 1.83% (active) | 32.8%
Cc1ccc(CN2CCC(C(=O)Nc3ccc(-c4cc5ccccc5[nH]4)cc3)CC2)o1 | 69.6% | 95.1% | 97.9% | 27.9% | 36.8% | 72% | 33.7% | 38.4% | 83.4% | 60.2% | 3.08% (active) | 77.9% | 60.7% | 54.6% | 66.6% | 84.3% | 85.4% | 41.9% | 44.2% | 17.2%
Cc1c(-c2noc(-c3ccc([N+](=O)[O-])cc3)n2)no[n+]1[O-] | 86% | 88.4% | 86.1% | 103% | 85.2% | 102% | 111% | 99.5% | 113% | 99.9% | 93.7% | 99.5% | 95.4% | 102% | 92.6% | 97.4% | 106% | 93.8% | 93.1% | 99.9%
CCOC(=O)c1cc2c(n1Cc1cc(OC)c(OC)c(OC)c1)-c1oncc1CCC2 | 21.5% | 50.7% | 39.8% | 5.74% (active) | 129% | 5.14% (active) | 26.7% | 39.5% | -39.9% (active) | 13% | 6.98% (active) | 43.9% | 12.3% | 26.9% | 46.1% | -7.45% (active) | 70.7% | 18% | 16.9% | 
